Laboratory results taken from PubChem BioAssay AID588342 (National Center for Advancing Translational Sciences (NCATS), 2011).
Screen size: about 360,000 compounds; about 25,000 (6.9%) were called active. Where a call stands in place of a potency, no number is given. Roughly 9% stayed inconclusive and do not appear here. The call rests on the fitted dose curve; in most records, active means well fitted inhibition curve with a large enough effect; inconclusive means small, poorly fitted or top-dose-only effect; inactive means flat fitted curve, though single readings scatter. Only a selection was taken, and actives are over-represented in it overall.

Molecular target: Luciferin 4-monooxygenase (Photinus pyralis) (UniProt P08659)
Experiment: qHTS profiling assay for firefly luciferase inhibitor/activator using purifed enzyme and Km concentrations of substrates (counterscreen for miR-21 project); further: nearly all actives have a fitted effect of over 55% in size
Settings: purified FLuc, luminescence inhibition; series mostly up to 57.5 µM
In short: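 Purified P. pyralis luciferase (10nM final) with 10uM D-luciferin and 10uM ATP (Km levels) in 50mM Tris acetate pH 7.5, 10mM Mg acetate, 0.01% Tween-20, 0.05% BSA; qHTS 6-point titration, ~60 µM downward; luminescence read.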
Potency means the concentration at half of the fitted maximal effect.

Chain of Luciferin 4-monooxygenase (Photinus pyralis) (P08659 whole entry, looked up): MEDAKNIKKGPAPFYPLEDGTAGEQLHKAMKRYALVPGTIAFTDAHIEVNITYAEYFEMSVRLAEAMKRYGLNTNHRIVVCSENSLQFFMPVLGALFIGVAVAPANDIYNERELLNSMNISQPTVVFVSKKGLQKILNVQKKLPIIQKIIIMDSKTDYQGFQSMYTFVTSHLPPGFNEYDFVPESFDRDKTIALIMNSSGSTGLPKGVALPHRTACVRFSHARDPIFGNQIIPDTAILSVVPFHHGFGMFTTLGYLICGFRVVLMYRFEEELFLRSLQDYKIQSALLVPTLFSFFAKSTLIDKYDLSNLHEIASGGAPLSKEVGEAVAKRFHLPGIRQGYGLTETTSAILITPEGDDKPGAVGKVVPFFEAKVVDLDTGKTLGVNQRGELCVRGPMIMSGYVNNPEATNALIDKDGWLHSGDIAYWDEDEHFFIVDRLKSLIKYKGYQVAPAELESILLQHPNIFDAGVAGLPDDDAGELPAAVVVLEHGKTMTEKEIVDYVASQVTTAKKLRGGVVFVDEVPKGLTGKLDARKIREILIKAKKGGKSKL

| SMILES | Potency |
| --- | --- |
| CCCN(CCC)C(=O)C1CCCN(c2ncnc3c2nc2n3CCCCC2)C1 (stereo not given) | inactive |
| O=C(CCCN1C(=O)c2ccccc2C1=O)Oc1ccc(Cl)cc1 | inactive |
| CCOc1ccc(/C=N/NC(=O)CSc2ccccn2)cc1O | inactive |
| CC(C)(C)c1ccc(/C=C/C(=O)NC2CCS(=O)(=O)C2)cc1 (stereo not given) | inactive |
| COc1ccc(Cn2cc(C(=O)c3ccc(C)cc3)c(=O)c3cc(OC)c(OC)cc32)cc1 | inactive |
| CCCCCCNC(=O)CSc1nccn1Cc1ccccc1 | inactive |
| COc1cc(OC)c(OC)cc1/C=C/c1nc2ccccc2c(=O)n1-c1ccc(Br)c(C)c1 | inactive |
| O=C(Nc1cc(-c2nc3ccccc3o2)ccc1Cl)c1cc([N+](=O)[O-])ccc1N1CCOCC1 | inactive |
| O=C(/C=C/c1ccc(N2CCOCC2)cc1)c1ccccc1 | 0.953 µM (active) |
| Cn1sc(NC(=O)c2ccccc2)nc1=O | 19 µM (active) |
| O=C(Nc1ccccn1)C1CCN(S(=O)(=O)c2ccccc2)CC1 | 23.9 µM (active) |
| Cc1cc(C)n2nc(C(=O)Nc3cccc(S(=O)(=O)N4CCOCC4)c3)nc2n1 | inactive |
| CCc1ccccc1NC(=O)c1ccc(F)c(S(=O)(=O)NC2CCCCCC2)c1 | inactive |
| Cc1ccc(CN(C(=O)c2ccccc2[N+](=O)[O-])c2ccccn2)cc1 | inactive |
| O=C(Nc1ccc2oc(-c3ccc4ccccc4c3)nc2c1)c1cccs1 | 5.36 µM (active) |
| C/C(N)=C(/C#N)C(=O)COC(=O)C1CCN(C(=O)c2ccc(Cl)cc2)CC1 | inactive |
| CCOc1ccccc1-c1cc(C(=O)N/N=C(\C)c2cccnc2)c2ccccc2n1 | inactive |
| COC(=O)/C=C/C(=O)NCc1ccco1 | inactive |
| Cc1ccc(NC(=O)CSc2nc3c(c(=O)[nH]2)CN(Cc2ccc4c(c2)OCO4)CC3)cc1C | inactive |
| O=C(Nc1ccccc1C(=O)O)c1ccc(N2C(=O)C3CC=CCC3C2=O)cc1 (stereo not given) | 4.78 µM (active) |
| Cc1cc(=O)[nH]c(Nc2cccc(Br)c2)n1 | inactive |
| O=C(CNC(=O)c1ccccc1Br)NNC(=O)c1cccs1 | inactive |
| Cc1ccc(CN2CCCn3nc(C(=O)NCc4ccccc4Cl)cc3C2=O)cc1 | inactive |
| O=C(Nc1ccccc1Cl)N1CCC(CN2CCCC2)CC1 | inactive |
| O=C(Nc1ccc(Br)cc1)c1ccc(Br)c(S(=O)(=O)NCc2ccccc2)c1 | inactive |
| COc1ccc(-c2c(C)nn3c(N4CCC(C(=O)NCCC(C)C)CC4)cc(C)nc23)cc1OC | inactive |
| Cc1onc(-c2ccccc2Cl)c1C(=O)OCc1nnc(-c2ccccc2)o1 | inactive |

| SMILES | Potency |
| --- | --- |
| O=C(Nc1cccnc1Cl)c1cc(-c2cccc(Cl)c2)on1 | inactive |
| CCOC(=O)c1cnc(SCC(=O)Nc2cccc(OC)c2)nc1N | inactive |
| OC(CNCCc1ccc(Cl)cc1Cl)COc1ccccc1 (stereo not given) | inactive |
| CCc1cccc(C)c1NC(=O)COC(=O)CC1CCCC1 | inactive |
| CCn1c(C(=O)Nc2cc(Cl)ccc2C)cc2sc(Cl)cc21 | inactive |
| CCS(=O)(=O)C1=NSC2=NC(=O)/C(=C\c3cc(C)n(-c4cccc(OC)c4)c3C)C(=N)N21 | 6.75 µM (active) |
| O=C(NNC(=O)c1cccc(S(=O)(=O)Nc2ccc(Cl)cc2)c1)c1ccc(=O)[nH]c1 | inactive |
| Cn1nnc2cc(C(=O)NCCC3=CCCCC3)ccc21 | 5.36 µM (active) |
| O=C(NCCCc1ccccc1)c1ccc2c(c1)sc1nc(-c3ccc(F)cc3)cn12 | inactive |
| c1ccc(-n2ncc3c2ncn2c(C4CCCCC4)nnc32)cc1 | inactive |
| O=C(OCC(=O)N1CCCC1=O)c1cc(S(=O)(=O)N2CCOCC2)ccc1Cl | inactive |
| Nc1c(C(=O)OCC(=O)Nc2ccc(OC(F)F)cc2)[nH]c(=O)[nH]c1=O | inactive |
| COc1ccc(C2=NC3(CCCCC3)N(CC(=O)Nc3ccc(C(C)C)cc3)C2=O)cc1 | inactive |
| CCCOc1ccc(C2c3c(-c4ccccc4O)n[nH]c3C(=O)N2Cc2cccnc2)cc1 (stereo not given) | inactive |
| COc1ccc(-n2cnc3cc(C(=O)NC4CCCC4)ccc32)cc1 | inactive |
| CCc1nn(CCCC(=O)NCc2ccccc2OC)c(=O)c2cc3occc3n12 | inactive |
| CC(C)c1ccc(S(=O)(=O)N2CCC3(CC2)OCCO3)cc1 | inactive |
| O=C(C1Cc2ccccc2CN1C(=O)c1ccco1)N1CCN(c2ccccc2)CC1 (stereo not given) | inactive |
| O=C(NNS(=O)(=O)c1ccc([N+](=O)[O-])cc1)C1CCCCC1 | inactive |
| O=C(CN1CCN(c2ccccc2O)CC1)NC(=O)NCc1ccccc1 | inactive |
| CCCCSc1ncnc2c1sc1nc(N3CCOCC3)c3c(c12)CCCC3 | inactive |
| CCCCN(C(=O)C1=NN(c2cc(C)ccc2C)C(=O)CC1)c1c(N)n(CCC)c(=O)[nH]c1=O | inactive |
| CC(C)(C)c1ccc(NC(=O)NCc2ccco2)cc1 | 23.9 µM (active) |
| COc1ccc2c(c1)CCc1c(C(=O)Nc3cc(C)ccc3O)noc1-2 | inactive |
| N#Cc1ccccc1Cn1cnc2nc3c(cc2c1=O)CCCC3 | inactive |
| CC(C)(C)c1cc(=O)n2c(nc3ccccc32)[nH]1 | 21.3 µM (active) |
| COc1ccc(OC)c(NC(=O)C2CCCN(S(=O)(=O)c3ccc4c(c3)CCCC(=O)N4)C2)c1 (stereo not given) | inactive |

| SMILES | Potency |
| --- | --- |
| Cc1cccc(N(C(=O)Cc2cccs2)C(C(=O)NC2CCCC2)c2ccsc2)c1 (stereo not given) | inactive |
| CCCCC(=O)Nc1nnc(S(=O)(=O)N(C)Cc2ccco2)s1 | inactive |
| CCOc1ccc(NC(=O)CCC(=O)N2CC(C)Oc3ccc(C)cc32)cc1 (stereo not given) | inactive |
| COC(=O)c1ccc(CSc2nc3ccccc3c(=O)n2-c2cccc(OC)c2)o1 | inactive |
| O=C(NC1(C(F)(F)F)N=C(c2ccccc2)N(C2CCCCC2)C1=O)c1ccccc1F (stereo not given) | inactive |
| Cc1cc(Br)ccc1NC(=S)NC1CCCC1 | inactive |
| COc1ccc(CNC(=O)c2cc3c(s2)-c2ccccc2OC3)cc1 | inactive |
| O=C(NCC1CCCO1)c1cc2c([nH]c3ccccc32)c(-c2ccc(F)cc2)n1 (stereo not given) | inactive |
| O=C(C1CC1)N1CCc2cc(Br)cc(S(=O)(=O)N3CCN(c4ccccc4F)CC3)c21 | inactive |
| CSc1c(SCc2ccccc2)cnn(Cc2ccccc2)c1=O | inactive |
| C/C(=C\C(=O)c1cccnc1)Nc1ccc(C)c(C)c1 | 6.75 µM (active) |
| COc1ccc(Oc2cn[nH]c2-c2ccc(OC)cc2O)cc1 | inactive |
| Cc1ccc(S(=O)(=O)CC(=O)Nc2nnc(C)s2)cc1 | inactive |
| CC1=Nc2cc(C(=O)NCc3ccc(C)cc3)ccc2Sc2ccc(Cl)cc21 | inactive |
| CCN(CC(=O)Nc1ccccc1OC)C(=O)CC1CC2CCC1C2 (stereo not given) | inactive |
| Cc1ccc(-n2c(C)cc(/C=C(\C#N)C(=O)NCC3CCCO3)c2C)cc1 (stereo not given) | 0.675 µM (active) |
| COc1ccc(/C=C/C(=O)Nc2ccc(C)cc2)cc1S(=O)(=O)N1CCOCC1 | inactive |
| O=C(Cn1[nH]c(=O)c2ccccc2c1=O)Nc1cccc(-c2nnc3n2CCCCC3)c1 | inactive |
| Cc1cccc(NC(=O)c2cc3c(C)nn(-c4ccccc4)c3s2)c1 | inactive |
| CCOc1ccc(-c2cc3c(=O)n(CC(=O)NCc4ccc(OC)cc4)ccn3n2)cc1 | inactive |
| Cc1sc2ncnc(N3CCC(C(=O)Nc4nc5ccc(Cl)cc5s4)CC3)c2c1C | 15.1 µM (active) |
| CCN(CCCNC(=O)c1c(C)oc2ncn(CC(C)C)c(=O)c12)Cc1ccccc1 | inactive |
| CCc1ccc(N2C(=O)CN(S(=O)(=O)CC)CC2(C)C(=O)NC2CCCCC2)cc1 (stereo not given) | inactive |
| Cc1cccc(NC(=O)CN(c2ccc(C(C)C)cc2)S(=O)(=O)c2c(C)nn(C)c2C)c1C | inactive |
| N#Cc1c(NC(=O)C2CCCO2)sc2c1CCCCC2 (stereo not given) | 13.5 µM (active) |
| COC(=O)Cn1cc(/C=C/[N+](=O)[O-])c2ccccc21 | inactive |
| CSc1nc2ccc(NC(=O)c3c(F)cccc3F)cc2s1 | 19 µM (active) |

| SMILES | Potency |
| --- | --- |
| Cc1ccccc1CSc1nnc(-c2ccccc2)c(=O)[nH]1 | 19 µM (active) |
| CCn1c(C)c(C)c2cc(C(=O)NCCc3cc(OC)ccc3OC)ccc21 | inactive |
| C=CCC(Nc1ccccc1)c1cccc(OC)c1OC (stereo not given) | inactive |
| CC1CC(C)CN(C/C=C/c2ccccc2[N+](=O)[O-])C1 (stereo not given) | inactive |
| CC(=O)c1ccc(N2CCN(C(=O)c3ccc(Cl)c(S(=O)(=O)NC4CC4)c3)CC2)c(F)c1 | inactive |
| COc1ccc(OC)c(-n2nnc3c(sc4nc(C)c(Br)c(C)c43)c2=O)c1 | inactive |
| C=CCc1cccc2cc(C(=O)Nc3ccc(NC(C)=O)cc3)c(=O)oc12 | inactive |
| Cc1cc(C(=O)OCC(=O)N2c3ccccc3NC(=O)C2(C)C)c(C)n1-c1ccccc1 | inactive |
| CCCn1c(N)c(C(=O)CSc2nnc3n2CCCCC3)c(=O)[nH]c1=O | inactive |
| Cc1cc(NC(=O)C2CCC(CNS(=O)(=O)c3ccc(Br)s3)CC2)ccc1Br (stereo not given) | inactive |
| COc1cccc(OCC(=O)Nc2ccccc2C(N)=O)c1 | 4.78 µM (active) |
| CC(=O)Nc1ccc2nc(SCCOc3cc(C)cc(C)c3)sc2c1 | inactive |
| O=C(O)c1ccccc1CSc1nc2ccccc2s1 | 19 µM (active) |
| O=C(Cc1cccs1)Nc1ccc([N+](=O)[O-])cc1 | inactive |
| CCOc1ccccc1NC(=O)CCn1cnnn1 | inactive |
| CSC1=N/C(=C\C=C\c2cccs2)C(=O)S1 | 16.9 µM (active) |
| O=S(=O)(c1ccc2nc(N3CCN(c4cccc(Cl)c4)CC3)ccc2c1)N1CCCCC1 | inactive |
| CC(C)Cc1cc(C(=O)Nc2cc(Br)ccc2O)no1 | 12 µM (active) |
| COC(=O)CCC(=O)N1CCCC(CO)(Cc2ccccc2)C1 (stereo not given) | 15.1 µM (active) |
| O=C(c1[nH]ncc1-c1ccc(Cl)cc1)C1CO1 (stereo not given) | inactive |
| O=C(CCN1C(=O)c2ccccc2C1=O)NCCCn1ccnc1 | inactive |
| O=C(OCC(=O)c1c[nH]c2ccccc12)c1cccc(O)c1 | 9.53 µM (active) |
| CCOC(=O)c1[nH]c(C)c(CCC(=O)N2CCN(c3ccccc3)CC2)c1C | inactive |
| COCC(=O)N=Nc1c(O)[nH]c2ccccc12 | inactive |
